# Experimental data published in PubChem BioAssay (NCI).
# Where “and” joins values, the source holds several entries; their conditions need not be identical. Equal values may be shown once. This is part of a sample that, as a whole, favours compounds with a hit. Of some 83,000 tested, about 20% had one in any assay.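 Method: cells in 96-well plates; compound added at one concentration; 48 h incubation; percent growth measured; values under 10 scored active.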 Calls of active or inactive are those of the source.
# Tested on: HL-60(TB) leukemia
# Assay: NCI-60 one-dose screen, 48 h (100 = growth as untreated, 0 = no growth, -100 = all killed)
# Settings: 10 µM unless noted
row,Structure (SMILES),growth
1,Clc1cccc(N/N=C/c2c[nH]c3ccccc23)n1,13.8% (inactive)
2,Cc1cc(N=C2NC(=O)/C(=C/c3cc(C(C)(C)C)c(O)c(C(C)(C)C)c3)S2)n[nH]1,5.2% (active)
3,S=C(Nc1ccccc1)Nc1ccc(OCc2nc3ccccc3[nH]2)cc1,20.2% (inactive)
4,O=C1NC(=S)/C(=C/c2cn(-c3ccccc3)nc2-c2ccccc2)S1,21% (inactive)
5,COc1ccccc1/C=C/c1cccc(NC(=S)NCCCCN(C)C)c1,-41.7% (active)
6,Cc1ccc(C2CC(c3ccc(S(=O)(=O)NCCNc4nc(N(C)C)nc(N5CCOCC5)n4)cc3)=Nc3c(N)nc(N)nc3N2)cc1 (configuration not stated),35.8% (inactive)
7,COC[C@@H](CC(C)C)N=C1N/C(=C\c2ccc3ncsc3c2)C(=O)N1C,-1.54% (active)
8,O=C1Nc2cc(Cl)ccc2/C1=C/c1cccc(OCc2ccccc2)c1,-25.3% (active)
9,C/C(=N\NC(N)=S)c1ccc(Nc2nc(SC(C)C)nc(-c3ccccc3)c2C#N)cc1,89.9% (inactive)
10,CC(=O)c1c(N)c(C#N)cn1-c1ccc(Cl)cc1Cl,102% (inactive)
11,CCOc1ccc(Nc2nc3ccccc3nc2Nc2ccc(OCC)cc2)cc1,31.4% (inactive)
12,COc1ccc2c(c1)c(/C=N/Nc1ccc3ccccc3n1)cn2C,-57.7% (active)
13,COc1cc(C=O)ccc1Oc1nc(Nc2ccc(F)cc2)nc(N(C)C)n1,65.2% (inactive) and 70.8% (inactive)
14,O=[N+]([O-])c1cccc(-c2nnc3c(/C=C/c4ccc(F)cc4)nc4ccccc4n23)c1,92.7% (inactive)
15,COc1ccc(-c2nc3ccc(-c4nnc(SCc5ccccc5)o4)cc3[nH]2)cc1,16.3% (inactive)
16,N#Cc1ccc(-c2nn(-c3ccc(C(=O)O)cc3)cc2CNc2cc(Cl)cc(Cl)c2)cc1,29.5% (inactive)
17,O=C(Cn1nc(-c2ccccc2)ccc1=O)N/N=C/c1ccc(N2CCOCC2)cc1,96.3% (inactive)
18,CN(C)CCn1c2ccccc2c2nc3cc4ccccc4cc3nc21,-51.2% (active)
19,COc1cc2c(c(OC)c1OC)C(=O)CC(c1cccc(NC(=O)c3cc(NC(=O)[C@@H](N)CO)ccc3C)c1)O2 (some centres not stated),101% (inactive)
20,O=C(CSc1nnc(-c2ccc(-c3nc4ccccc4[nH]3)cc2)o1)Nc1ccc(Cl)cc1,37.6% (inactive)
21,Cc1noc2c(Cc3ccccc3)nn(CC(=O)N/N=C/c3ccc(F)cc3)c(=O)c12,93.2% (inactive)
22,CCOP(=O)(OCC)O[C@H]1CCC(=O)[C@@H]2[C@H]1[C@H]1C[C@@H]3[C@@]4(C)CCCC(C)(C(=O)OC)[C@@H]4CC[C@@]23C=C1C(C)C (some centres not stated),36.4% (inactive)
23,Cc1nn(-c2ccccc2)c2nc(C)n(C(=O)N/N=C/c3ccccc3)c(=O)c12,104% (inactive)
24,O=C(O)Cn1c(O)c(/C=C2/C=c3cc4c(cc3=NC2=O)OCCO4)sc1=S,100% (inactive)
25,O=C(Nc1ccc(Cl)c([N+](=O)[O-])c1)Nc1ccc(Cl)c([N+](=O)[O-])c1,2.93% (active)
26,COc1ccc(CN2[C@@H](C(=O)NCc3ccc(C(=O)NO)cc3)Cc3c([nH]c4ccccc34)[C@@H]2C)cc1,-5.52% (active)
27,COc1ccc(/C=C/c2nc3ccccc3c(=O)n2CC(=O)Nc2ccc(Cl)cc2)cc1,96.2% (inactive)
